# Results filed as inconclusive are left out. Unmarked numbers belong to inactive results. Calls follow the shape of the dose curve; as a rule, active = well fitted inhibition curve with a large enough effect in the signal ratio in the repeat runs (not every such curve was filed as active); inconclusive = weak or mixed curves, or effect the other way; inactive = no such curve, though single readings can be large or run the other way; the % refers to the signal ratio.
# Biological target: Vitamin D3 receptor (Homo sapiens) (UniProt P11473)
# Assay: qHTS assay to identify small molecule antagonists of the vitamin D receptor (VDR) signaling pathway (AID 743223)
# Settings: VDR-UAS-bla HEK293T, beta-lactamase FRET ratio, 16 h; series mostly up to 61 µM; activity change, negative = inhibition: at the top concentration
# Excerpt: U.S. Tox21 Program National Center for Advancing Translational Sciences [NCATS] NIH Chemical Genomics Center [NCGC] U.S. Environmental Protection Agency [EPA] National Institutes of Environmental Health Sciences [NIEHS] National Toxicology Program [NTP] U.S. Food and Drug Administration [FDA] Tox21 Assay Overview: The vitamin D receptor (VDR), a member of nuclear hormone receptor superfamily, plays a critical role in calcium homeostasis and bone metabolism. It is also involved in cell differentiation and growth, and thrombogenicity.
# Tox21 Assay Protocol Summary: VDR-bla cells were dispensed at 2,000 cells/5 uL of assay medium per well into black wall/clear-bottom 1536-well plates using a Multidrop Combi (Thermo Fisher Scientific, Waltham, MA) dispenser. After the assay plates were incubated at a 37C and 5% CO2 for 4 h, 23 nL of compounds dissolved in DMSO, positive controls or DMSO only was transferred to the assay plate by a Pintool station (Kalypsys, San Diego, CA), followed by addition of 1 uL of 1alpha, 25-Dihydroxy Vitamin D3 (3 nM, final concentration in the wells) using a Bioraptr Flying Reagent Dispenser (FRD) workstation (Beckman Coulter, Indianapolis, IN). The plates were incubated at 37C and 5% CO2 for 16 h, and then 1 uL of LiveBLAzerTM B/G FRET substrate was added using a Bioraptr FRD. The plates were incubated at room temperature for 2 h and fluorescence intensity was measured by an Envision plate reader (PerkinElmer, Shelton, CT).
# % is scaled to controls: 0 for no effect and ±100 for the full control effect.
# Vitamin D3 receptor (Homo sapiens), sequence (P11473 whole entry, looked up): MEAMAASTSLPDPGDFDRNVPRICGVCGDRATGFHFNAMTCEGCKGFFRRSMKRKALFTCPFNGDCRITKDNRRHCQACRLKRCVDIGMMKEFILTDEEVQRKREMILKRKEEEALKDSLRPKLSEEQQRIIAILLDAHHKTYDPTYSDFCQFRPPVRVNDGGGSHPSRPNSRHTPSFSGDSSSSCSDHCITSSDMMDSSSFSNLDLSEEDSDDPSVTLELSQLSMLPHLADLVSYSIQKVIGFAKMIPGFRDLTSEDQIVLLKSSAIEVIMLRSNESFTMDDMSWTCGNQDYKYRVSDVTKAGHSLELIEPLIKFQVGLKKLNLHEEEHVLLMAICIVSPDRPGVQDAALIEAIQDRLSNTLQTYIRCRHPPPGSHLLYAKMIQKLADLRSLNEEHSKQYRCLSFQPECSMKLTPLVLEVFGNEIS
row,Compound,"activity change, negative = inhibition"
1,CC(=O)NCCCCCC(=O)O,6.18%
2,CC1(CO)CN(c2ccccc2)NC1=O (stereo not given),3.64%
3,CC(C)C[C@H](NC(=O)CNC(=O)[C@H](Cc1ccc(O)cc1)NC(=O)[C@H](CO)NC(=O)[C@H](Cc1c[nH]c2ccccc12)NC(=O)[C@H](Cc1cnc[nH]1)NC(=O)[C@@H]1CCC(=O)N1)C(=O)N[C@@H](CCCN=C(N)N)C(=O)N1CCC[C@H]1C(=O)NCC(N)=O (stereo in doubt),-0.215%
4,Cc1ccccc1N=O,-1.57% [at 78.8 µM]
5,Nc1nnc(-c2cccc(Cl)c2Cl)c(N)n1,3.51%
6,CC/C=C\CC1=C(C)CCC1=O,-1.31%
7,O=C1CCCC(=O)O1,1.79%
8,O=C(O)Cc1ccc(Cl)cc1Cl,4.43%
9,N#Cc1ccc(C(=O)O)cc1,-8.05%
10,COC(=O)c1ccccc1C(=O)c1ccc(OCCN2CCCCC2)cc1,-1.75%
11,Cc1cc2cc3c(C)cc(=O)oc3c(C)c2o1,1.34%
12,CC(N)C(=O)OC(C)(C)Cc1ccc(Cl)cc1 (stereo not given),-9.86%
13,CC1=C(C(=O)O)N2C(=O)[C@@H](NC(=O)[C@H](N)c3ccc(O)cc3)[C@H]2SC1,4.56%
14,BrCCCCCBr,4.42% [at 78.8 µM]
15,N[C@@H](CCC(=O)N[C@@H](CS)C(=O)NCC(=O)O)C(=O)O,1.09% [at 28.5 µM]
16,CC(=C(CCOC(=O)C(C)C)SSC(CCOC(=O)C(C)C)=C(C)N(C=O)Cc1cnc(C)nc1N)N(C=O)Cc1cnc(C)nc1N,2.96%
17,FC(F)(F)c1ccccc1-n1ccnc1,0.237%
18,Cc1cccc(C)c1NC(=O)c1ccccc1C(=O)O,1.6%
19,CCC(C)NC(N)=O (stereo not given),-7.52%
20,BrCc1cccc(Oc2ccccc2)c1,-9.2%

row,Compound,"activity change, negative = inhibition"
1,CC(C)c1ccc2cc(C(C)C)ccc2c1,10.5%
2,CCCCOC(=O)c1ccccc1,-2.99%
3,COc1nccnc1NS(=O)(=O)c1ccc(N)cc1,-1.46%
4,COC(=O)C1CC(=O)C(C(=O)OC)CC1=O (stereo not given),0.852% [at 6.95 µM]
5,CCOC(=O)c1ncn2c1CN(C)C(=O)c1cc(F)ccc1-2,2.65%
6,Cc1nc2n(c(=O)c1CCN1CCC(c3noc4cc(F)ccc34)CC1)CCC[C@H]2O,9.6% [at 28.5 µM]
7,C[Si](C)(C)C,0.365%
8,COc1ccc(-c2cc(=O)c3c(O)cc(O[C@@H]4O[C@H](CO[C@@H]5O[C@@H](C)[C@H](O)[C@@H](O)[C@H]5O)[C@@H](O)[C@H](O)[C@H]4O)cc3o2)cc1O,9.51%
9,CC(C)CCCC(C)(C)O,-14.9%
10,COc1cc2c(cc1OC)C(=O)CC2,-1.1%
11,CC(=O)Nc1cccc(C)c1,0.35% [at 78.8 µM]
12,N[C@@H](CCC(=O)Nc1ccc([N+](=O)[O-])cc1)C(=O)O,-12.9%
13,c1ccc2c(c1)ccc1c3ccccc3ccc21,0.816%
14,COC(=O)CCCCCCCC(=O)OC,1.23%
15,O=C(CCNNC(=O)c1ccncc1)NCc1ccccc1,2.11%
16,ClCCCl,20.2%
17,CC(C)C(=O)OCCc1ccccc1,3.48%
18,CCOCCOCCOCC,-12.2%
19,CCCCCCCCCCl,-2.6% [at 78.8 µM]
20,CCC(C)(CCC(C)C)C(=O)O (stereo not given),-8.86%

# Reference: PubChem BioAssay (Tox21)
